From the supplement of paper PMC7380943

Tests used:
[1] = tested on: CLZ3 (HCA2 human fibroblast dual HR-NHEJ reporter); assay: NHEJ repair efficiency (GFP+ cells) relative to control (log10 fold); higher = more non-homologous end joining; conditions: 5 µM; doxycycline 0.5 ug/mL
[2] = tested on: CLZ3 (HCA2 human fibroblast dual HR-NHEJ reporter); assay: HR repair efficiency (tdTomato+ cells) relative to control (log10 fold); higher = more homologous recombination; conditions: 5 µM; doxycycline 0.5 ug/mL
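Throughout, for HR repair efficiency (tdTomato+ cells) relative to control: compound given one day before doxycycline, which switches on I-SceI endonuclease expression to create double-strand breaks within the integrated reporter.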
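Throughout, for NHEJ repair efficiency (GFP+ cells) relative to control: compound given one day ahead of doxycycline, which switches on I-SceI endonuclease to cut the chromosomally integrated reporter and create DSBs.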

Compound	NHEJ repair efficiency (log10) [1]	HR repair efficiency (log10) [2]
CC(C)c1cc2c(c(O)c1O)[C@@]1(C(=O)O)CCCC(C)(C)[C@@H]1CC2 [Carnosic acid]	0.106	0.167
C=C[C@@H](O)C#CC#C[C@@H](O)/C=C\CCCCCCC [Falcarindiol]	-0.109	-0.13
CC[C@H]1CN2CC[C@@]3(C(=O)Nc4ccccc43)[C@@H]2C[C@@H]1/C(=C\OC)C(=O)OC [Isorhynchophylline]	-0.108	-0.0739
c1cc2c(cc1[C@H]1OC[C@H]3[C@@H]1CO[C@H]3c1ccc3c(c1)OCO3)OCO2 [Asarinin]	-0.271	-0.223
c1c2c(cc3c1OCO3)-c1cc3ccc4c(c3c[n+]1CC2)OCO4 [Coptisine Chloride]	-0.16	0.0577
CC(C)(C)[C@]1(O)CC2OC(=O)CC23C(=O)OC2OC(=O)[C@H](O)C231 (stereo not given in full) [Bilobalide]	0.0452	0.0541
CC1=C2C[C@H]3[C@@H](CC(=O)[C@H]4C[C@@H](O)CC[C@@]43C)[C@@H]2CC[C@]12O[C@@H]1C[C@H](C)CN[C@H]1[C@H]2C [Peimisine]	-0.0359	-0.00991
COc1c(C)c(O)cc2[o+]c(-c3ccccc3)ccc12.[O-][Cl+3]([O-])([O-])[O-] [Dracorhodin perochlorate]	0.134	0.0436
C=C[C@H]1CN2CC[C@]3(C(=O)Nc4ccccc43)[C@@H]2C[C@@H]1/C(=C\OC)C(=O)OC [Corynoxeine]	-0.123	-0.139
CCN1C[C@]2(COC)CC[C@H](O)C34C1C([C@H](OC)[C@@H]32)[C@]1(O)[C@@H]2[C@H]4CC([C@@H](OC)[C@@H]1O)[C@@H]2O [Fuziline]	0.0177	0.0271
